According to the supplement of paper PMC10849652:
Targets with a hit are over-represented here; the source holds about 7,900 in all. About 0.6% of all pairs of compound and target were hits. A number with no mark means an inactive call.

Tests used:
Test in all cases: log2 fold change, soluble protein after heating vs DMSO (PISA); higher = thermal stabilisation; K562 cells, 10 uM, 30 min; active = over 0.2 and 3.5 SD of the protein, either way, in both replicates (recomputed)
[1] = compound: CC1=C(C=C(C=C1)NC(=O)C2=CC(=CC=C2)C(C)(C)C#N)NC3=CC4=C(C=C3)N=CN(C4=O)C
Outline: (§1)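 K562 cells at 2×10^6 cells/mL were treated for 30 min with 10 μM compound, and aliquots were heated for 3 min over 48°C-58°C before pooling. Extraction used PBS with 0.5% NP-40 at 4°C, and soluble protein was the supernatant after 21,000xg for 90 min, measured by TMTpro 16plex LC-MS/MS with channel sums equalised. Thermal stability values, relative to control samples and from duplicates, are log2 fold changes.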

[2] = compound: CC1=C(C=C(C=C1)NC(=O)C2=CC(=CC=C2)N(C)C)NC(=O)C3=CC=C(C=C3)O
Outline: as §1

[3] = compound: CC1=CC=C(C=C1)SC2=C3C=C(SC3=CN=C2)C(=O)N
Outline: as §1

[4] = compound: CC1=NC(=CC=C1)C2=C(N=C(N2)C(C)(C)C)C3=CC4=NC=CN=C4C=C3
Outline: as §1

Nexturastat A = compound: CCCCN(Cc1ccc(C(=O)NO)cc1)C(=O)Nc1ccccc1 [Nexturastat A]
Outline: as §1

vemurafenib = compound: CCCS(=O)(=O)Nc1ccc(F)c(C(=O)c2c[nH]c3ncc(-c4ccc(Cl)cc4)cc23)c1F [vemurafenib]
Outline: as §1

[5] = compound: CCCS(=O)(=O)Nc1ccc(F)c(C(=O)c2c[nH]c3ncc(Cl)cc23)c1F
Outline: as §1

[6] = compound: CCCc1cc(C)[nH]c(=O)c1CNC(=O)c1cc(-c2ccnc(N3CCN(C)CC3)c2)cc2c1cnn2C(C)C
Outline: as §1

givinostat = compound: CCN(CC)Cc1ccc2cc(COC(=O)Nc3ccc(C(=O)NO)cc3)ccc2c1 [givinostat]
Outline: as §1

barasertib = compound: CCN(CCCOc1ccc2c(Nc3cc(CC(=O)Nc4cccc(F)c4)[nH]n3)ncnc2c1)CCOP(=O)(O)O [barasertib]
Outline: as §1

[7] = compound: CC[C@@H]1C(=O)N(C)c2cnc(Nc3ccc(C(=O)NC4CCN(C)CC4)cc3OC)nc2N1C1CCCC1
Outline: as §1

volasertib = compound: CC[C@@H]1C(=O)N(C)c2cnc(Nc3ccc(C(=O)N[C@H]4CC[C@H](N5CCN(CC6CC6)CC5)CC4)cc3OC)nc2N1C(C)C [volasertib]
Outline: as §1

[8] = compound: CC[C@H](C)N1C=C(C2=C(C=C(C=C21)C3=CN=C(C=C3)N4CCNCC4)C(=O)NCC5=C(C=C(NC5=O)C)C)C
Outline: as §1

epoxomicin = compound: CC[C@H](C)[C@@H](C(=O)N[C@@H]([C@@H](C)O)C(=O)N[C@@H](CC(C)C)C(=O)[C@]1(CO1)C)NC(=O)[C@H]([C@@H](C)CC)N(C)C(=O)C [epoxomicin]
Outline: as §1

[9] = compound: CCn1c(C(=O)N(C2CC2)C2CC2)cc2c3c(ncn3C)c(Nc3cc(C)n(C)n3)nc21
Outline: as §1

[10] = compound: CCn1cc(-c2ccnc3[nH]c(-c4cccc(CN(C)C)c4)cc23)c(-c2ccc(NC(=O)N(C)C)cc2)n1
Outline: as §1

[11] = compound: CN(C)CC(=O)Nc1ccc2[nH]c(=O)c3ccccc3c2c1
Outline: as §1

rosiglitazone = compound: CN(CCOC1=CC=C(C=C1)C[C@H]2C(=O)NC(=O)S2)C3=CC=CC=N3 (racemic) [rosiglitazone]
Outline: as §1

[12] = compound: CN1C2=C(C3=C1C(=O)N(N=C3)CC4=CC(=CC=C4)N)SC(=C2)S(=O)C
Outline: as §1

[13] = compound: CN1CCC(CNc2ccc3ncc(-c4cccc(OC(F)(F)F)c4)n3n2)CC1
Outline: as §1

RPS6KA1 isoform 2 (UniProt Q15418)
UniProt Q15418, sequence (Q15418 whole entry, looked up): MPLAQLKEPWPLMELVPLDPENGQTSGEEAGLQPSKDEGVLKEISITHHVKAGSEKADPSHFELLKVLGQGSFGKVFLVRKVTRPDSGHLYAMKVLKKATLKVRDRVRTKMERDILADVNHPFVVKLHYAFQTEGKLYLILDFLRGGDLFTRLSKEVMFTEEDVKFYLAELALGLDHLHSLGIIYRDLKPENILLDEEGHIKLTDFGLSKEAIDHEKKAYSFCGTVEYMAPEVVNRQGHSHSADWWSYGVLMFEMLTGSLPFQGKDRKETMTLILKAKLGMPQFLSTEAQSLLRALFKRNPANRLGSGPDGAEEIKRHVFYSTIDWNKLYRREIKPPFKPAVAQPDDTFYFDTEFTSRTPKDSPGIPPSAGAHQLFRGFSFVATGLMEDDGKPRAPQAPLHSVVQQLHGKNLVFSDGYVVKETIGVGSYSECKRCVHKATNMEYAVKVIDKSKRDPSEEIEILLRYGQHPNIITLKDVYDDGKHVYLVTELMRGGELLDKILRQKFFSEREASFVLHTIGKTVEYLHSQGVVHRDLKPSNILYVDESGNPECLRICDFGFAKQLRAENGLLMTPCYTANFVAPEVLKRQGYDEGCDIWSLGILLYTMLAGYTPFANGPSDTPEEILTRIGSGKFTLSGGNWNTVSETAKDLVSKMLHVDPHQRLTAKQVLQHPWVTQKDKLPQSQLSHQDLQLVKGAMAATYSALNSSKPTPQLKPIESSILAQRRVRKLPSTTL
log2 fold change [1]: -0.016
log2 fold change [2]: -0.187
log2 fold change [3]: 0.033
log2 fold change [4]: 0.078
log2 fold change (Nexturastat A): 0.004
log2 fold change (vemurafenib): 0.016
log2 fold change [5]: 0.046
log2 fold change [6]: 0.071
log2 fold change (givinostat): -0.141
log2 fold change (barasertib): 0.029
log2 fold change [7]: -0.223
log2 fold change (volasertib): -0.212
log2 fold change [8]: 0.053
log2 fold change (epoxomicin): 0.071
log2 fold change [9]: 0.127
log2 fold change [10]: -0.146
log2 fold change [11]: 0.026
log2 fold change (rosiglitazone): 0.044
log2 fold change [12]: -0.032
log2 fold change [13]: -0.438 (active)

RHEB (UniProt Q15382)
UniProt Q15382, sequence (Q15382 whole entry, looked up): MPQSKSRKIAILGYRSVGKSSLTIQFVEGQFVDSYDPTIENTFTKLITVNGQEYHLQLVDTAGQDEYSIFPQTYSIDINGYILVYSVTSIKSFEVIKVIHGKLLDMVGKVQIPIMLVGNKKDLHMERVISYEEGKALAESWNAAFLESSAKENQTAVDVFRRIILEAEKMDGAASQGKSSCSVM
log2 fold change [1]: 0.008
log2 fold change [2]: -0.002
log2 fold change [3]: 0.008
log2 fold change [4]: 0.052
log2 fold change (Nexturastat A): -0.277 (active)
log2 fold change (vemurafenib): -0.004
log2 fold change [5]: 0.021
log2 fold change [6]: -0.026
log2 fold change (givinostat): -0.009
log2 fold change (barasertib): 0.014
log2 fold change [7]: 0.038
log2 fold change (volasertib): 0.013
log2 fold change [8]: -0.014
log2 fold change (epoxomicin): 0.002
log2 fold change [9]: 0.022
log2 fold change [10]: 0.02
log2 fold change [11]: 0.016
log2 fold change (rosiglitazone): 0.026
log2 fold change [12]: -0.068
log2 fold change [13]: -0.003

REL (UniProt Q04864)
UniProt Q04864, sequence (Q04864 whole entry, looked up): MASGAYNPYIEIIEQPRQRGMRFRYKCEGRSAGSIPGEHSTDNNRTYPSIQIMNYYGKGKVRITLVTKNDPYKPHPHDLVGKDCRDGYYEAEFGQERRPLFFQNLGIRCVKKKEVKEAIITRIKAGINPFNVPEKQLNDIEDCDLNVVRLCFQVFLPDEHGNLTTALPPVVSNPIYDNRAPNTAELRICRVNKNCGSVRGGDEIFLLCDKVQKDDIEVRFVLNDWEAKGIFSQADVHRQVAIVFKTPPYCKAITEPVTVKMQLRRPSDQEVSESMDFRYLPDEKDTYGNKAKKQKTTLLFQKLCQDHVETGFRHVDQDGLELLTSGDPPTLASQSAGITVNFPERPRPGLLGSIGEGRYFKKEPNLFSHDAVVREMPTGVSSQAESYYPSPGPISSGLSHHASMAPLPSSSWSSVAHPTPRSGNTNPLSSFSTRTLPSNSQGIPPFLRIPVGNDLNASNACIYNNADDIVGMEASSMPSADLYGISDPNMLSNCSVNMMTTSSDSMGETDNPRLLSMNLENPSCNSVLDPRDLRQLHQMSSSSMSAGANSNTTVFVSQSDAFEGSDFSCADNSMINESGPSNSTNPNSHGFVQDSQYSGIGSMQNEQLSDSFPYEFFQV
log2 fold change [1]: 0.001
log2 fold change [2]: -0.044
log2 fold change [3]: 0.033
log2 fold change [4]: -0.004
log2 fold change (Nexturastat A): -0.053
log2 fold change (vemurafenib): 0.044
log2 fold change [5]: 0.077
log2 fold change [6]: -0.022
log2 fold change (givinostat): 0.101
log2 fold change (barasertib): 0.079
log2 fold change [7]: 0.045
log2 fold change (volasertib): -0.176
log2 fold change [8]: -0.022
log2 fold change (epoxomicin): 0.043
log2 fold change [9]: -0.062
log2 fold change [10]: 0.159
log2 fold change [11]: 0.003
log2 fold change (rosiglitazone): 0.063
log2 fold change [12]: 0.011
log2 fold change [13]: 0.141

RPL31 (UniProt P62899)
log2 fold change [1]: -0.005
log2 fold change [2]: 0.01
log2 fold change [3]: -0.086
log2 fold change [4]: -0.075
log2 fold change (Nexturastat A): 0.168
log2 fold change (vemurafenib): -0.145
log2 fold change [5]: -0.15
log2 fold change [6]: 0.092
log2 fold change (givinostat): 0.031
log2 fold change (barasertib): -0.149
log2 fold change [7]: 0.212
log2 fold change (volasertib): 0.457
log2 fold change [8]: 0.01
log2 fold change (epoxomicin): -0.238
log2 fold change [9]: 0.036
log2 fold change [10]: 0.216
log2 fold change [11]: -0.108
log2 fold change (rosiglitazone): -0.124
log2 fold change [12]: 0.251
log2 fold change [13]: 0.259

RPS19 (UniProt P39019)
log2 fold change [1]: 0.008
log2 fold change [2]: 0.007
log2 fold change [3]: -0.054
log2 fold change [4]: -0.009
log2 fold change (Nexturastat A): 0.121
log2 fold change (vemurafenib): -0.07
log2 fold change [5]: -0.066
log2 fold change [6]: -0.039
log2 fold change (givinostat): 0.013
log2 fold change (barasertib): -0.083
log2 fold change [7]: 0.147
log2 fold change (volasertib): 0.319
log2 fold change [8]: 0.008
log2 fold change (epoxomicin): -0.115
log2 fold change [9]: 0.041
log2 fold change [10]: 0.091
log2 fold change [11]: -0.073
log2 fold change (rosiglitazone): -0.063
log2 fold change [12]: 0.147
log2 fold change [13]: 0.121

SEC23A (UniProt Q15436)
UniProt Q15436, sequence (Q15436 whole entry, looked up): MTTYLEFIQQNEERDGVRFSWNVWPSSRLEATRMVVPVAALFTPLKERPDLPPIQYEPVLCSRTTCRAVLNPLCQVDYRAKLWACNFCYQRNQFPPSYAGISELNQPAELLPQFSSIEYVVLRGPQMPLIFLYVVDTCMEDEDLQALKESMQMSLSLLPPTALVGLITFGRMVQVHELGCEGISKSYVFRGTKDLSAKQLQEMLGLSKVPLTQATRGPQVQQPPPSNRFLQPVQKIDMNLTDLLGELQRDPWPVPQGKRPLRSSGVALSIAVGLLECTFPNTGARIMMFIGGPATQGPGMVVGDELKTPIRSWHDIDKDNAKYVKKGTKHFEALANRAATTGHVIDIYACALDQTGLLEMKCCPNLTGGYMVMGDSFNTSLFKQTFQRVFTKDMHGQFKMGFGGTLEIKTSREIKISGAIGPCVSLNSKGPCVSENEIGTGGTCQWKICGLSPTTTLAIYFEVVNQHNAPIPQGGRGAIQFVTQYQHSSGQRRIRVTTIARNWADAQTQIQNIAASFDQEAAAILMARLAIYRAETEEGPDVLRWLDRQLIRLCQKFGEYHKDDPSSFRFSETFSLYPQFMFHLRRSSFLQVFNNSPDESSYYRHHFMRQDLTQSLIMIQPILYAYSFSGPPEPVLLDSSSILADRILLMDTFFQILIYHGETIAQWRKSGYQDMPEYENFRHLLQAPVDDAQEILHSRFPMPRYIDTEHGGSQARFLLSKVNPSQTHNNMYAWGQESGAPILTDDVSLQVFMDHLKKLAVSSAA
log2 fold change [1]: 0.005
log2 fold change [2]: -0.067
log2 fold change [3]: -0.027
log2 fold change [4]: -0.041
log2 fold change (Nexturastat A): 0.008
log2 fold change (vemurafenib): 0.049
log2 fold change [5]: 0.06
log2 fold change [6]: 0.003
log2 fold change (givinostat): -0.025
log2 fold change (barasertib): 0.027
log2 fold change [7]: 0.149
log2 fold change (volasertib): -0.156
log2 fold change [8]: 0.1
log2 fold change (epoxomicin): -0.016
log2 fold change [9]: 0.017
log2 fold change [10]: -0.123
log2 fold change [11]: 0.052
log2 fold change (rosiglitazone): -0.011
log2 fold change [12]: -0.027
log2 fold change [13]: 0.042

SEC23IP (UniProt Q9Y6Y8)
UniProt Q9Y6Y8, sequence (Q9Y6Y8 whole entry, looked up): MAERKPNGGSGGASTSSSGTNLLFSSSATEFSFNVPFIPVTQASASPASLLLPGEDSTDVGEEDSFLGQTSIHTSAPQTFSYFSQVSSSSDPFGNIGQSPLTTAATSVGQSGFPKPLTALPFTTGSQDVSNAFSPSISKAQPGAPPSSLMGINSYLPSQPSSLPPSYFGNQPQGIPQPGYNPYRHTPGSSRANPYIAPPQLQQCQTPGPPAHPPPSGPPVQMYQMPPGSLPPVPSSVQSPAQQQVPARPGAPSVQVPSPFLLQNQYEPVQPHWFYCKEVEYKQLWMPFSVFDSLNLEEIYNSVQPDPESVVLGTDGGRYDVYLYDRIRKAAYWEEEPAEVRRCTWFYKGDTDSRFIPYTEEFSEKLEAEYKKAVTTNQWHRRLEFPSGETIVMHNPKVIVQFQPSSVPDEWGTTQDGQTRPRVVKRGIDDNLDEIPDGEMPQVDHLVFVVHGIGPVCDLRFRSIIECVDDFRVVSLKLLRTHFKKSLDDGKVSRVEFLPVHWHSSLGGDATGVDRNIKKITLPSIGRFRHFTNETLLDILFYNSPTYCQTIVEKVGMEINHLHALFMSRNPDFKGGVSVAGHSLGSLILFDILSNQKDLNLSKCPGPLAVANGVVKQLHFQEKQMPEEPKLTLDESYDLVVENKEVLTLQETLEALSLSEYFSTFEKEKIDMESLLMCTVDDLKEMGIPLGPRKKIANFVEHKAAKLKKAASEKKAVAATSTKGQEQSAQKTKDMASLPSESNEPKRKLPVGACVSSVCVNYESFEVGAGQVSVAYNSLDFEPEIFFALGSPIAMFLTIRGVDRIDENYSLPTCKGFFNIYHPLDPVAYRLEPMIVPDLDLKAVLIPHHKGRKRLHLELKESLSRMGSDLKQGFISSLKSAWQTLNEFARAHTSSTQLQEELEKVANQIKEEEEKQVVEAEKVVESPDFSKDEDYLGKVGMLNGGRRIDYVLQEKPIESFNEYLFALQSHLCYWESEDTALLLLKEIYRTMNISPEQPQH
log2 fold change [1]: 0.016
log2 fold change [2]: 0.041
log2 fold change [3]: 0.041
log2 fold change [4]: 0.012
log2 fold change (Nexturastat A): 0.022
log2 fold change (vemurafenib): 0.051
log2 fold change [5]: 0.056
log2 fold change [6]: 0.024
log2 fold change (givinostat): 0.047
log2 fold change (barasertib): 0.016
log2 fold change [7]: -0.069
log2 fold change (volasertib): -0.005
log2 fold change [8]: 0.032
log2 fold change (epoxomicin): -0.009
log2 fold change [9]: -0.101
log2 fold change [10]: -0.057
log2 fold change [11]: 0.012
log2 fold change (rosiglitazone): 0.289
log2 fold change [12]: -0.008
log2 fold change [13]: -0.133

RAB33B (UniProt Q9H082)
UniProt Q9H082, sequence (Q9H082 whole entry, looked up): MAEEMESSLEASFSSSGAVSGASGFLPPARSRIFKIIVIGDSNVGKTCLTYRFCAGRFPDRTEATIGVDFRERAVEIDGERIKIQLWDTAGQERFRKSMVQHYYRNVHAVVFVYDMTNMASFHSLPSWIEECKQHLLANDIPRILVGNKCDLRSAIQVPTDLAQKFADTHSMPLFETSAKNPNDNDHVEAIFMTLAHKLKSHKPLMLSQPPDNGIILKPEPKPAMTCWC
log2 fold change [1]: -0.028
log2 fold change [2]: -0.026
log2 fold change [3]: -0.028
log2 fold change [4]: -0.071
log2 fold change (Nexturastat A): -0.004
log2 fold change (vemurafenib): -0.083
log2 fold change [5]: -0.038
log2 fold change [6]: -0.065
log2 fold change (givinostat): -0.012
log2 fold change (barasertib): 0.031
log2 fold change [7]: -0.016
log2 fold change (volasertib): -0.014
log2 fold change [8]: -0.04
log2 fold change (epoxomicin): -0.009
log2 fold change [9]: -0.005
log2 fold change [10]: 0.09
log2 fold change [11]: -0.031
log2 fold change (rosiglitazone): 0.033
log2 fold change [12]: -0.067
log2 fold change [13]: -0.006
